About 79,000 compounds went through this panel and 15% of them were active in at least one assay; those are over-represented in the sample as a whole. Active and inactive are the calls of the source. Rule as the data show it: active = growth inhibition above about 70%; inactive = the rest.
Key:
[1] = NCI Yeast Anticancer Drug Screen. Data for the rad50 strain (AID 155);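 also: 0% = growth of vehicle-only cultures of the same strain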; conditions: S. cerevisiae rad50 strain growth inhibition; at 50.0 µM; active compounds read high
How it was run: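 Relative growth inhibition (compound vs vehicle) was measured in yeast with a defined repair-gene alteration.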

[2] = NCI Yeast Anticancer Drug Screen. Data for the mec2-1 strain (AID 157); conditions: S. cerevisiae mec2-1 strain, at 50.0 µM, active compounds read high
How it was run: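 Strain: mec2-1 (DNA repair/cell cycle alteration). Compound exposure, then growth measured; inhibition expressed relative to vehicle.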

[3] = NCI Yeast Anticancer Drug Screen. Data for the sgs1 mgt1 strain (AID 161);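 also: 0% = growth of cultures given vehicle only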; conditions: S. cerevisiae sgs1 mgt1 strain, at 50.0 µM, active compounds read high
How it was run: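 Mutant yeast exposed to compound; growth scored against vehicle-only wells.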

[4] = NCI Yeast Anticancer Drug Screen. Data for the cln2 rad14 strain (AID 165);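 also: 0% = growth equal to vehicle treated cultures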; conditions: S. cerevisiae cln2 rad14 strain, at 50.0 µM, active compounds read high
How it was run: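 Compounds are applied to the cln2 rad14 yeast strain, and growth is then compared with that of vehicle-treated cultures to give inhibition.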

[5] = NCI Yeast Anticancer Drug Screen. Data for the bub3 strain (AID 167); conditions: S. cerevisiae bub3 mutant strain, at 50.0 µM, active compounds read high
How it was run: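 Screening used yeast with an engineered genetic alteration affecting cell cycle control. Compound-exposed cultures were compared with vehicle cultures, and reduced growth was taken as inhibition.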

[6] = NCI Yeast Anticancer Drug Screen. Data for the mlh1 rad18 strain (AID 175); conditions: S. cerevisiae mlh1 rad18 strain growth inhibition; at 50.0 µM; active compounds read high
How it was run: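 Read-out is yeast growth inhibition, calculated against vehicle-only controls. The compound was applied to a strain engineered with DNA damage repair alterations.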

Measured: growth inhibition

CC1CCC(Oc2nc3c(c(=O)n(C)c(=O)n3C)n2C)CC1 (centres undefined)
inactive: [1] -4.75% | [2] -2.85% | [3] -14.8% | [4] 2% | [5] -8.7% | [6] -12.5%

Cc1nc2nn(C)cc2c(=O)n1/N=C/c1ccccc1
inactive: [1] -18.8% | [2] -35.5% | [3] -50.1% | [4] -5.9% | [5] -4.15% | [6] -37.4%

CC1CC(=O)CC(C)C1 (centres undefined)
inactive: [1] 1.7% | [2] -0.1% | [3] -10.5% | [4] -27.1% | [5] 19.9% | [6] 16.6%

O=C(NC(=O)c1ccc([N+](=O)[O-])cc1)Nc1ccccc1
inactive: [1] 10.3% | [2] -4.35% | [3] -1.4% | [4] -25.4% | [5] -14.8% | [6] 5%

C=C1CCc2occ(C)c2C2C1C1=C(CC(C)C1=O)C1OC12C (centres undefined)
inactive: [1] 14.9% | [2] 11.1% | [3] -2.75% | [4] -22.8% | [5] 12.4% | [6] 10.2%

COC(=O)c1cc(Cl)ccc1NC(=O)C1CCCCC1
inactive: [1] 4.75% | [2] 15.8% | [3] 23% | [4] 27.8% | [5] 15.2% | [6] 36%

CON(C)c1nc(N(C)C)nc(N(C)C)n1
inactive: [1] -1.65% | [2] 11.6% | [3] -6.25% | [4] 3.7% | [5] 1.8% | [6] 0.9%

CC(=O)Nc1cc2c(cc1Br)-c1ccccc1C2=O
inactive: [1] -15% | [2] -3.5% | [3] 15.4% | [4] -31.7% | [5] 9.45% | [6] -2.15%

Cc1cnc(NCCCCCCNc2ncc(C)c(-c3ccccc3O)n2)nc1-c1ccccc1O
inactive: [1] 13.1% | [2] -4.55% | [3] -26.5% | [4] 4% | [5] 0.35% | [6] 4.5%

COC(=O)C1OC(Sc2ncnc3nc[nH]c23)C(O)C(O)C1O (centres undefined)
inactive: [1] 3.15% | [2] 1.6% | [3] -0.85% | [4] 17.4% | [5] 7.3% | [6] 4.9%

CCOC(=O)c1nc[nH]c1C(=O)OCC
inactive: [1] 17.5% | [2] -7.25% | [3] -6.1% | [4] 11% | [5] -1.35% | [6] 12%

CC12CC3CC/C(=N\O)C(C1)C3(N1CCOCC1)C/C2=N/O (centres undefined)
inactive: [1] -22.2% | [2] -16.7% | [3] -10.2% | [4] 0.3% | [5] -14.8% | [6] 8.8%

Cc1nnc2ncccn12
inactive: [1] 31.1% | [2] -10.3% | [3] 8.4% | [4] -0.1% | [5] 0.55% | [6] -42.2%

O=[N+]([O-])c1ccc(/C=C(/c2ccc([N+](=O)[O-])o2)S(=O)(=O)c2ccccc2)o1
active: [1] 86% | [3] 92.1% | [4] 71.1% | [6] 90.2%
inactive: [2] 67.7% | [5] 61%

O=[N+]([O-])c1ccc(S(=O)c2ccc([N+](=O)[O-])cc2)cc1
inactive: [1] 24.8% | [2] 11.6% | [3] 5.5% | [4] -11.1% | [5] -1.75% | [6] -4.75%

Nc1ccc2c(c1)C1C(C3C2C2(Cl)C(Cl)=C(Cl)C3(Cl)C2(Cl)Cl)C2(Cl)C(Cl)=C(Cl)C1(Cl)C2(Cl)Cl (centres undefined)
inactive: [1] 33.6% | [2] 24.9% | [3] 21.9% | [4] 24.1% | [5] 50.1% | [6] 39.5%

OC(c1cccc(OCc2ccccc2)c1)c1ccccn1 (centres undefined)
inactive: [1] 4.95% | [2] -6.6% | [3] 2.15% | [4] -20.9% | [5] 2.15% | [6] 2%

CCOC(=O)/C=C\SCC(=O)OCC
inactive: [1] -8.95% | [2] -4.1% | [3] -6.3% | [4] -33.4% | [5] 4.1% | [6] -14.9%

COc1ccc(OC)c(N=Cc2ccc(C=Nc3cc(OC)ccc3OC)cc2)c1
inactive: [1] -8% | [2] -12.3% | [3] -10.6% | [4] 4.7% | [5] -9% | [6] -5.8%

CC1CCC2CCCCC2/C1=N\NC(N)=O (centres undefined)
inactive: [1] -10.8% | [2] -3.9% | [3] 3.95% | [4] 2.35% | [5] 0.25% | [6] -16.7%

COc1ccc(N=Cc2c(O)ccc3ccccc23)cc1
inactive: [1] 12% | [2] 48% | [3] 43.1% | [4] 0.95% | [5] 32% | [6] 63%

CC(=O)C(N=Nc1nc2ccccc2[nH]1)C(C)=O
inactive: [1] 27.1% | [2] 14.1% | [3] -1.8% | [4] 15.2% | [5] 47.9% | [6] 32.5%

c1ccc(NCc2nc3ccccc3[nH]2)cc1
inactive: [1] -1.6% | [2] -7.55% | [3] -10.4% | [4] 24.3% | [5] 7.6% | [6] 1.15%

Cc1ccc2c(c1)C(c1ccccc1)(c1ccccc1)OC2=O
inactive: [1] 17.6% | [2] 11.9% | [3] 6.75% | [4] 7.95% | [5] 11.4% | [6] 20.4%

CNCCC(=O)C1CCC(OC)CC1 (centres undefined)
inactive: [1] 26.2% | [2] -3% | [3] 2.1% | [4] -49.5% | [5] 5.45% | [6] -8.45%

O=[N+]([O-])c1ccc(/C=N\N=P(c2ccccc2)(c2ccccc2)c2ccccc2)cc1
inactive: [1] -6.25% | [2] 3.25% | [3] 12.8% | [4] 1.9% | [5] -4.65% | [6] -3.85%

O=CC12c3ccccc3C(c3ccccc31)C1C(=O)NC(=O)C12 (centres undefined)
inactive: [1] 1.65% | [2] -1.05% | [3] 7.6% | [4] 31.1% | [5] -18.3% | [6] 6.65%

CC1NNC(=S)NN1
inactive: [1] -19.3% | [2] 1.35% | [3] 0.85% | [4] -9.7% | [5] 1.4% | [6] 11.8%

CC(C)(C#N)OC(=O)Nc1c(Cl)cccc1Cl
inactive: [1] 2.4% | [2] -23.2% | [3] 5.15% | [4] 3.6% | [5] 11.2% | [6] 6.5%

N#CC(N)c1ccc(OCCCCCCCCCCOc2ccc(C(N)C#N)cc2)cc1 (centres undefined)
inactive: [1] 1.5% | [2] 2.65% | [3] -27.2% | [4] -7.8% | [5] -17.4% | [6] -20.8%

O=C(O)CCCC1CCC2NC(=O)NC2C1 (centres undefined)
inactive: [1] 1.55% | [2] 5.15% | [3] -5.45% | [4] 6.4% | [5] 16.5% | [6] -6%

O=[N+]([O-])C(/C=C(\Cl)[N+](=O)[O-])=C1Nc2ccccc2N1
inactive: [1] 29.9% | [2] 45.1% | [3] 57.2% | [4] 19.4% | [5] 21.1% | [6] 50.5%

O=S(=O)(Nc1cccc(Br)c1)N1CCCCC1
inactive: [1] 23.5% | [2] 10% | [3] 23.6% | [4] 13.8% | [5] 28.6% | [6] 31.6%

CC(C)(C)NN=C1C(C)(C)C(=NNC(C)(C)C)C1(C)C
inactive: [1] -24% | [2] -30.1% | [3] -13.8% | [4] 13.9% | [5] -23.1% | [6] -10.9%

CC(C)(C)C1CCC2c3c([nH]c4ccccc34)C3C(=O)N(c4ccc(Cl)cc4)C(=O)C3C2C1 (centres undefined)
inactive: [1] 37.6% | [2] -20% | [3] -6.1% | [4] -44.4% | [5] -25.4% | [6] -13.2%

O=C(Nc1ccc(Cl)c(Cl)c1)C(=O)Nn1c(=S)[nH]c2ccccc2c1=O
inactive: [1] -4.05% | [2] -16.4% | [3] 2.8% | [4] -1.5% | [5] -0.8% | [6] 0.65%

CC(C(=O)O)c1ncnn1-c1ccccc1 (centres undefined)
inactive: [1] -3.35% | [2] 41% | [3] 6.45% | [4] 4.85% | [5] 10.6% | [6] 2.65%

CCCCCCCC(N)C(=O)O (centres undefined)
inactive: [1] 0% | [2] -2.55% | [3] 2.25% | [4] -26.2% | [5] -10.1% | [6] -12.9%

O=C(O)Cc1c(-c2ccc([N+](=O)[O-])cc2)c(=O)oc2cc(O)ccc12
inactive: [1] 28.4% | [2] 4.15% | [3] 9% | [4] 20.1% | [5] 41% | [6] 11.7%
